Experimental findings from PubChem BioAssay (NCATS) are described below.

Molecules are shown by their SMILES. “And” between values parts separate entries of the source, which are not always exact repeats. Equal entries are not always repeated. Records with an inconclusive call do not appear. A structure can be active in one record and inactive in another. The source made the active and inactive calls. Unless noted, calls follow the shape of the dose curve; as a rule, active = well fitted curve in the direction sought with a large enough effect; inconclusive = small, poorly fitted or top-dose-only effect, or another doubt; inactive = no such curve, though single readings can be large; an effect the other way counts as inactive or inconclusive.

Assay [1] in a line: P-glycoprotein substrates identified in KB-3-1 adenocarcinoma cell line, qHTS therapeutic library screen (AID 1346986). Also: nearly all actives have a fitted effect of over 60% in size.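 Also: potency is read from the fitted curve at half-maximal effect; potency is for cytotoxicity meaning loss of cell viability.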 A digest of the protocol:
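Using luminescence to quantify ATP, parental and P-gp-overexpressing KB cells were compared after 72 h compound titration. KB-8-5-11 was also run with the P-gp inhibitor tariquidar.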
Background: qHTS replaces the single test concentration by a dilution series.

The nature of assay [2]: Primary qHTS for inhibitors of nuclear receptor binding SET domain protein 2 (NSD2) in an isogenic RCH-ACV NSD2 p.E1099K mutant (9B) (AID 1645876). Also: nearly all actives have a fitted effect of over 70% in size. Also: potency is read from the fitted curve at half-maximal effect.
The nature of assay [3]: Primary qHTS for inhibitors of nuclear receptor binding SET domain protein 2 (NSD2) in an RCH-ACV wild type WT cells (2C) (AID 1645877). Also: nearly all actives have a fitted effect of over 70% in size. Also: potency is read from the fitted curve at half-maximal effect.
Assay [4] has as its target Glutathione peroxidase 1 (Homo sapiens) (UniProt P07203). In words: Primary qHTS Assay for Inhibitors of Recombinant Selenoprotein Glutathione Peroxidase 1 (GPX1) (AID 1845191). Also: nearly all actives have a fitted effect of over 65% in size. A digest of the protocol:
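GPX1 10 nM, GR 100 nM, GSH 1 mM, NADPH 0.5 mM, CHP 0.5 mM (final). 30-min cpd preincubation, RT. Ex340/Em450 read t=0, t=15 min.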

The target of assay [5] is Phospholipid hydroperoxide glutathione peroxidase GPX4 (Homo sapiens) (UniProt P36969). In words: Primary qHTS Assay for Inhibitors of Recombinant Selenoprotein Glutathione Peroxidase 4 (GPX4) (AID 1845192). Also: series mostly up to about 50 µM; nearly all actives have a fitted effect of over 65% in size. To be noted: outcome: dose series up to 50 µM unless noted. A digest of the protocol:
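qHTS, GR-coupled: GPX4 200 nM + cpd 30 min RT → GSH 1 mM, NADPH 0.5 mM, GR 100 nM → CHP 0.5 mM start; fluor 340/450 at t0 and t15 min; no-enzyme wells as control.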

Assay [6] in a line: qHTS drug screen for cell cycle checkpoint inhibitors in PARPi-resistant BRCA-mutant ovarian cancer cell lines. (AID 1963452; calls by dose curve). To be noted: PEO1/OlaR viability, CellTiter-Glo luminescence, 96 h, stronger effect = lower value. The essentials:
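PEO1, PEO4 and PEO1/OlaR ovarian cancer cells, 600 per well, exposed 96 h at 37C to a dilution series. Viability read by CellTiter-Glo luminescence, normalized to DMSO and empty wells; activity summarized as Z-AUC.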

Chain of Glutathione peroxidase 1 (Homo sapiens) (P07203 whole entry, looked up): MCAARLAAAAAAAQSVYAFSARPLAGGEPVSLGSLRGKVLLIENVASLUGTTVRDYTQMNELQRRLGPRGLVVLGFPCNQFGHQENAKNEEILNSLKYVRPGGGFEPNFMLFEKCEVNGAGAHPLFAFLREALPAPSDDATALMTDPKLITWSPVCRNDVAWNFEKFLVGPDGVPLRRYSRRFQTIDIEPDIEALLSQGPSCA
Chain of Phospholipid hydroperoxide glutathione peroxidase GPX4 (Homo sapiens) (P36969 whole entry, looked up): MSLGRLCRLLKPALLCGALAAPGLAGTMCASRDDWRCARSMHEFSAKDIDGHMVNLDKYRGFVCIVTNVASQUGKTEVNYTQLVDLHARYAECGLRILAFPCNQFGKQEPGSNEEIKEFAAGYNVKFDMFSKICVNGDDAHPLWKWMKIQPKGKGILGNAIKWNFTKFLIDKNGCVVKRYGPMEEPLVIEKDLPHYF

As to `CCCC(NC(=O)/C(C#N)=C/c1cccc(Br)n1)c1ccccc1` (configuration not stated), the Potency in assay [1] is 16.4 µM (active); in assay [2], 2.91 µM (active); in assay [3], 3.26 µM (active).
In the case of `COc1cc(OC)c(C(=O)/C=C/c2ccccc2)c2c1C=CC(C)(C)O2`, the Potency entry in assay [1] and in assay [4] was “inactive” each time. Moreover, the figures for the Potency in assay [2] and in assay [3] were 16.4 µM (active) and 18.4 µM (active), respectively.
On to `Cc1cc(Nc2nn(-c3ccccc3)c(=O)c3ccccc23)n[nH]1`, for which the Potency in assay [1] was 6.51 µM (active); in assay [2], 1.16 µM (active); in assay [3], 1.03 µM (active). Moreover, the Potency entry in assay [4] is “inactive”.
As to `O=c1sn(-c2cccc3ccccc23)c(=O)n1Cc1ccccc1`, the Potency entry in assay [1], in assay [2] and in assay [5] was “inactive” in each case. In addition, the Potency entry in assay [3] is “inactive and 7.42 µM (active)”. The Z-AUC is 0.462 (inactive) in assay [6], 0.135 in assay [6] (measured here: PEO1 parental Z-AUC) and 0.0223 in assay [6] (measured here: PEO4 Z-AUC).
With `O=C1NC(=NCc2cccs2)S/C1=C/c1ccc2ncccc2c1`, the Potency in assay [1] was 4.11 µM (active); in assay [2], 3.66 µM (active); in assay [3], 2.91 µM (active). For the same compound, the Potency entry in assay [4] was “inactive”.
